Screening data deposited in PubChem BioAssay by NMMLSC.
In the library only some 1.2% were active in any assay of this set; here they are far more common.
RGS7-Gao reg = RGS7-Galphao binding modulators, primary screen, biochemical, multiplexed bead flow cytometry. Guanine nucleotide-binding protein G(o) subunit alpha (Homo sapiens), P09471. actives lie on both sides. binding response (% of control), % at 10 µM. 220,000 tested, 0.35% active; in the data active means binding response below about 49% or above about 150%; inconclusive means no clear call, values can overlap the other calls; inactive means in between;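 further: fluorescent Galphao held in activated GDP-AlF4 state binding bead-coupled RGS7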
Target sequence (P09471 whole entry, looked up): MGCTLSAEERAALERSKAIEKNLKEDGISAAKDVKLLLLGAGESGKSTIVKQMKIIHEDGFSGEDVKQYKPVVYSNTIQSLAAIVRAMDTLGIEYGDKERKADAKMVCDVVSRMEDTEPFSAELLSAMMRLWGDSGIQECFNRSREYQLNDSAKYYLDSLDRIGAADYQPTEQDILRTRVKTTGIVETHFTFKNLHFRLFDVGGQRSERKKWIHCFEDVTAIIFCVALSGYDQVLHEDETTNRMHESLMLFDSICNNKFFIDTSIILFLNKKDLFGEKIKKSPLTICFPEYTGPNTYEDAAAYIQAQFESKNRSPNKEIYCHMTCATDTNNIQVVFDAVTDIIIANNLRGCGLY
GSH fluor = compound fluorescence on glutathione beads, profiling panel, artefact control, biophysical, 488/530 nm, flow cytometry | GSH beads flow cytometry, compound fluorescence 488/530 nm; stronger effect = higher value | fluorescence (KMESF) at 10 µM | 190,000 tested, 0.25% active | AID 1776, 2009; in the data active means fluorescence above about 89;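 further: glutathione beads carrying GST-tagged Bcl family fusion proteins plus one bare bead set; values are compound well signal with DMSO vehicle wells as background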
Avidin bead fluor = green autofluorescence of compounds with avidin beads – biophysical, 488/530 nm, flow cytometry, artefact control, profiling panel; 220,000 tested, 0.38% active; compound fluorescence 488/530 nm; stronger effect = higher value; fluorescence (KMESF) at 10 µM; in the data active means fluorescence above about 47
RGS16-Gao HTS = modulators of RGS16 binding to Galphao, primary screen, biochemical, human proteins, multiplexed bead flow cytometry. Regulator of G-protein signaling 16 (Homo sapiens) + Guanine nucleotide-binding protein …. bead-based flow cytometry RGS16-Galphao binding, fluorescence; actives lie on both sides. binding response (% of control), % at 10 µM. 220,000 tested, 0.38% active. AID 1441, 2008;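 further: Galphao activated by GDP with aluminum fluoride before binding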
RGS4-Gao reg = modulators of RGS4 binding to Galphao, primary screen, biochemical, multiplexed bead flow cytometry. actives lie on both sides. binding response (% of control), % at 10 µM. 220,000 tested, 0.33% active; in the data active means binding response below about 49% or above about 150%; inactive means in between;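 further: fluorescent Galphao activated with aluminum fluoride binding bead-coupled RGS4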
RGS8-Gao = RGS8-Galphao binding modulators, primary screen, biochemical, multiplexed bead flow cytometry | Guanine nucleotide-binding protein G(o) subunit alpha (Homo sapiens), P09471 | actives lie on both sides | response (percent of control binding), % at 10 µM | 220,000 tested, 0.34% active | AID 1423, 2008; in the data active means response below about 60% or above about 140%; inactive means in between;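 further: Galphao activated as the GDP aluminium fluoride complex binding bead-coupled RGS8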
RGS4-Gao HTS = modulators of RGS–Galpha-o binding, primary screen, biochemical, multiplexed beads, flow cytometry, RGS4/7/8/16/19; multiplexed bead flow cytometry; shares compounds with RGS16-Gao HTS; 1,600 tested, 99% active; RGS4–Galpha-o binding response, % at 10 µM;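 further: fluorescently labeled Galpha-o bound to GDP with aluminium fluoride binding biotinylated RGS beads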
Biotin-avidin = disruption of biotin probe capture by avidin, counter-screen for RGS protein interaction modulators, biochemical, flow cytometry, bead-based | 1,700 tested, under 10 active | streptavidin beads, fluorescein-biotin binding | inhibition, % at 10 µM | shares compounds with RGS16-Gao HTS;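 active means inhibition above 50%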;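 further: median green fluorescence of gated singlet beads compared with DMSO control wells; 0% = DMSO wells and 100% = complete loss of bead fluorescence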
RGS8-Gao single = RGS8-Galphao binding modulators, confirmation, biochemical, multiplexed bead flow cytometry, single concentration; shares compounds with RGS16-Gao HTS; bead-based flow cytometry RGS8-Galphao binding, fluorescence; actives lie on both sides; binding response (% of control), % at 10 µM; 1,700 tested, 3% active; in the data active means binding response below about 72% or above about 130%; inactive means in between;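 further: Galphao activated as GDP AlF4 complex before binding bead RGS8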
RGS7-Gao confirm = RGS7-Galphao binding modulators, confirmation, biochemical, multiplexed bead flow cytometry, single concentration; 1,700 tested, 7.8% active; response (percent of control binding), % at 10 µM; shares compounds with RGS16-Gao HTS; AID 1837, 2009; bead-based flow cytometry RGS7-Galphao binding; actives lie on both sides; in the data active means response below about 75% or above about 130%; inactive means in between;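 further: fluorescent Galphao activated with GDP and aluminum fluoride binding bead-coupled RGS7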
RGS16-Gao single = modulators of RGS16-Galphao protein binding, confirmation, biochemical, single concentration, multiplexed bead flow cytometry | 1,700 tested, 4% active | bead-based flow cytometry; actives lie on both sides | response (% of control binding), % at 10 µM | shares compounds with RGS16-Gao HTS | AID 1838, 2009; in the data active means response below about 74% or above about 130%; inactive means in between;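 further: Galphao activated as the GDP aluminium fluoride complex binding bead-coupled RGS16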
RGS4-Gao confirm = modulators of RGS4-Galphao protein binding, confirmation, biochemical, single concentration, multiplexed bead flow cytometry. shares compounds with RGS16-Gao HTS. AID 1840, 2009. 1,700 tested, 4% active. actives lie on both sides. binding response (% of control), % at 10 µM; in the data active means binding response below about 74% or above about 130%; inactive means in between
RGS19-Gao conf = regulators of RGS19-Galphao binding, confirmation, biochemical, single point, multiplexed bead flow cytometry | shares compounds with RGS16-Gao HTS | bead-based flow cytometry RGS19-Galphao binding; actives lie on both sides | response (percent of control binding), % at 10 µM | 1,700 tested, 5% active; in the data active means response below about 50% or above about 160%; inactive means in between;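 further: 100% = no compound control and 0% = blank background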
Target sequence (P09471 whole entry, looked up): as above
Target sequence (P49795 whole entry, looked up): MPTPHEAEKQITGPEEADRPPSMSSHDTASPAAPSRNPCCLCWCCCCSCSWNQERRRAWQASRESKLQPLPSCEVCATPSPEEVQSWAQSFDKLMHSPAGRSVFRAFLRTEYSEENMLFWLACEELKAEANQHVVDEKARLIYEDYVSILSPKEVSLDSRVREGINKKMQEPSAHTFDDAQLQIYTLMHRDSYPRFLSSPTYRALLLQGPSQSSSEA
* hit, by the source's call; ? = inconclusive; nt = no result shown; [ ] = remark or other dose. Unless noted, how the calls were made is not given here.

SMILES	RGS7-Gao reg	GSH fluor	Avidin bead fluor	RGS16-Gao HTS	RGS4-Gao reg	RGS8-Gao	Biotin-avidin	RGS8-Gao single	RGS7-Gao confirm	RGS16-Gao single	RGS4-Gao confirm	RGS19-Gao conf	others
CC(=O)Nc1ccc(NC(=O)CSc2nnc(-c3ccco3)o2)cc1	103.6	11	21	104.1	100.5	100.9	nt	nt	nt	nt	nt	nt
COC(=O)c1cn(C(=O)c2cccs2)c2ccccc12	99.7	19	9	100.8	105.0	100.1	nt	nt	nt	nt	nt	nt
COCCCNC(=O)CSC1=Nc2ccccc2C2=NC(Cc3c[nH]c4ccccc34)C(=O)N12 (stereo unspecified)	104.0	24	7	108.2	101.8	102.4	nt	nt	nt	nt	nt	nt
O=C(CCC(=O)NNC(=O)COc1ccccc1)NCc1ccccc1	95.2	8	29	101.2	96.3	99.3	nt	nt	nt	nt	nt	nt
COc1ccc2[nH]c(C(=O)Nc3ccc(F)cc3Br)cc2c1	?	nt	7	100.7	100.2	101.5	nt	nt	nt	nt	nt	nt
O=C1/C(=C/c2cccnc2)SC(=S)N1c1ccc(O)cc1	?	nt	5	107.4	101.4	101.5	nt	nt	nt	nt	nt	nt
COc1ccc(Nc2nc3[nH]c(=O)cc(O)c3s2)cc1	20.7*	14	2	12.3*	23.4*	15.8*	-1.2	99.0	86.7	95.5	94.3	70.3
Cc1cccc(N2C(=O)C(Oc3ccc(Cl)cc3Cl)C2C=O)c1C (stereo unspecified)	100.0	4	10	107.1	101.2	100.5	nt	nt	nt	nt	nt	nt
O=C(c1cnccn1)N(Cc1cccs1)C1(C(=O)NC2CCCC2)CCCCC1	95.8	86	4	51.6	91.1	81.1	nt	nt	nt	nt	nt	nt
O=C(c1cccc(S(=O)(=O)N2CCc3ccccc32)c1)N1CCN(c2ccccn2)CC1	?	12	11	99.7	98.5	100.4	nt	nt	nt	nt	nt	nt
CCn1c(C)nc2cc(C(=O)NNC(=S)NC(=O)c3ccc(OC)cc3)ccc21	?	14	9	102.3	100.7	102.0	nt	nt	nt	nt	nt	nt
COC1CCN(C(=O)CC2C(=O)NCCN2CC(C)(C)C)CC1 (stereo unspecified)	2.1*	13	0	5.7*	10.0*	17.3*	3.0	105.5	98.5	107.4	98.7	110.2
CC(=O)/C=C(\C)Nc1ccccc1O	?	nt	6	128.8	134.2	121.3	nt	nt	nt	nt	nt	nt
Cc1cc(C)cc(OCC(=O)OCC(=O)Nc2c(C)n(C)n(-c3ccccc3)c2=O)c1	152.9*[activator]	14	11	145.3	145.1	138.8	1.0	102.9	100.3	100.8	101.8	98.2	RGS4-Gao HTS=145.1*
O=c1[nH]c(=O)n(Cc2ccccc2)c2c1C(C(F)(F)F)(C(F)(F)F)N=C(c1ccco1)N2	45.4*	26	2	41.6	49.1*	55.9*	-0.6	101.2	100.7	100.7	99.8	98.5
Cc1ccc2cc3cc(C(=O)N4CCN(Cc5ccccc5)CC4)sc3nc2c1	162.0*[activator]	231*	69*	193.2*[activator]	171.7*[activator]	124.0	-0.5	99.4	94.5	97.0	95.1	90.0
Cc1ccc(Cl)cc1NC(=S)NCc1cccn1C	94.6	23	12	96.6	93.9	98.8	nt	nt	nt	nt	nt	nt
O=c1ccc2cc(O)c(O)cc2o1	57.6	19	3	37.6	56.8	59.3*	2.0	94.5	91.1	91.0	89.5	86.4	RGS4-Gao HTS=56.8*
CCOC(=O)c1oc2cccc(OCC(O)CNC(C)C)c2c1C (stereo unspecified)	183.7*[activator]	31	127*	231.3*[activator]	204.4*[activator]	125.4	2.2	98.9	92.8	93.3	93.5	96.2
COc1cccc(N2CCN(CC(=O)c3c(C)[nH]c4ccccc34)CC2)c1	17.4*	34	-1	14.7*	22.1*	14.6*	-1.3	100.9	99.9	102.6	99.2	108.0
CCc1cc2c(=O)c(-c3cnn(-c4ccccc4)c3)c(C)oc2cc1OCC(=O)Nc1cccc(C)c1	108.7	5	14	256.8*[activator]	109.0	128.7	-1.3	104.2	93.9	107.0	102.0	134.4	RGS4-Gao HTS=109.0*
CCOc1ccc2c(c1)n(CO)c(=S)n2CO	176.5*[activator]	25	104*	103.8	112.3	99.6	0.1	91.0	78.7	92.8	90.0	109.8	RGS4-Gao HTS=112.3*
Cc1ccc(OCC(=O)N/N=C\c2ccncc2)c(C)c1	105.2	10	7	177.1*[activator]	105.8	110.9	nt	nt	nt	nt	nt	nt	RGS4-Gao HTS=105.8*
Nc1cccnc1Sc1ccc([N+](=O)[O-])cn1	5.8*	8	-2	-29.9	4.3*	5.6*	-1.5	90.9	131.0*[activator]	93.9	105.3	95.3
CCO[C@H]1OC(C(=O)N2CCCCCCC2)=C[C@@H](c2coc3ccccc3c2=O)[C@@H]1CCCO	104.1	17	6	101.0	96.4	100.3	nt	nt	nt	nt	nt	nt
